Pf growth 96h – Primary qHTS for delayed death inhibitors of the malarial parasite plastid, 96 hour incubation; P. falciparum luciferase reporter growth, 96 h; Potency, µM (titrated, usually from 28.7 µM), for the others: at the highest dose activity change, negative = inhibition, most hits filed as inhibitors; actives 6.9% (n = 320,000); AID 504834, 2011; also: % is scaled to controls: 0 for no effect and ±100 for the full control effect
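P. falciparum expressing integrated firefly luciferase, in erythrocytes at 2% hematocrit, 0.05% parasitemia, incubated with compounds 96 h at 37 C, 5% CO2. Growth inhibition read as loss of luminescence; two-generation exposure targets delayed-death apicoplast inhibitors.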
SARS PLP yeast – qHTS of Yeast-based Assay for SARS-CoV PLP; S. cerevisiae expressing SARS-CoV PLpro, growth rescue; Potency, µM (doses to about 32.9 µM), without a hit: top-dose activity, positive = growth rescue, actives largely listed as activators; actives 0.19% (n = 330,000); calls by dose curve; also: 0% is about no effect; nearly all actives have a fitted effect of over 55% in size
Pf growth 48h – Primary qHTS for delayed death inhibitors of the malarial parasite plastid, 48 hour incubation | P. falciparum luciferase growth in erythrocytes, 48 h | actives 5.9% (n = 310,000) | Potency, µM (titrated, usually from 28.7 µM), for the others: at the top dose activity change, negative = inhibition, hits mostly inhibitors; also: % is scaled to controls: 0 for no effect and ±100 for the full control effect
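Growth was read as firefly luciferase luminescence after a 48 h, 37 C, 5% CO2 exposure of compounds to reporter-bearing P. falciparum cultures (0.1% parasitemia, 2% hematocrit final) in Albumax-supplemented RPMI 1640.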
Sm TGR block – qHTS Assay for the Inhibitors of Schistosoma Mansoni Peroxiredoxins; Schistosoma mansoni thioredoxin glutathione reductase (TGR), Q962Y6; purified TGR, DTNB reduction, TNB absorbance 405 nm; Potency, µM (series often up to 114 µM), for inactives: at the top dose activity change, negative = inhibition, hits mostly inhibitors; actives 3% (n = 360,000); also: % is scaled to controls: 0 for no effect and ±100 for the full control effect; nearly all actives have a fitted effect of over 60% in size
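First, TGR (20 nM dispensed) and NADPH were mixed with compound. Second, a 15 min room-temperature incubation followed. Third, further NADPH and then DTNB were added to start the reaction. Finally, TNB absorbance was monitored kinetically.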
The depositor's hits bear a star; ? = inconclusive; . = no result given. Sampled rows, rich in hits. Any-hit rate of the full collection: about 12%. Unless noted, calls follow the shape of the dose curve; as a rule, active = well fitted curve in the direction sought with a large enough effect; inconclusive = small, poorly fitted or top-dose-only effect, or another doubt; inactive = no such curve, though single readings can be large; an effect the other way counts as inactive or inconclusive. Potency is read from the fitted curve at half-maximal effect.

SMILES	Pf growth 96h	SARS PLP yeast	Pf growth 48h	Sm TGR block
CCc1ccc(-c2nc3c(c(SCc4ccccc4)n2)Cc2c(CO)cnc(C)c2O3)cc1	.	.	.	-6%
CCn1cc2nc(SCc3cc(C)ccc3C)n(Cc3ccc(OC)cc3)c(=O)c2n1	.	.	.	4%
CCCOc1ccc(N2C(=O)CC(N(Cc3ccc(OC)cc3)C(=S)Nc3ccccc3)C2=O)cc1 (stereo not drawn)	?	13%	?	7%
COc1ccc2c(c1)c1c(c(=O)n(-c3cccc(C)c3)c(=O)n1CC(=O)NCc1ccc(C)cc1)n2C	.	.	.	-3%
Cc1nc2ccccc2c(=O)n1Nc1cccc(Cl)c1	5.9µM*	26%	2.9µM*	0%
CN(CCc1ccccn1)C(=O)CCC1CCCN(C(=O)c2cscn2)C1 (stereo not drawn)	35%	0%	0%	1%
Cc1ccc(CNS(=O)(=O)c2c(C(=O)N3CCCCCC3)c(C)n(C)c2C)cc1	4%	-11%	-11%	1%
CCCN(CC(=O)Nc1ccccc1OC)C(=O)Cc1ccc2c(c1)CCC2	?	-6%	10µM*	-11%
CC1(C)Cc2c(sc3[nH]c(=S)n(Cc4ccco4)c(=O)c23)CO1	2.6µM*	8%	-7%	-24%
CN(C)c1ccc(-c2nc(-c3cccs3)c(-c3cccs3)[nH]2)cc1	.	.	.	-5%
CN1C(=S)SC(/[N+]([O-])=C/c2cccnc2)C1(C)C (stereo not drawn)	3.7µM*	2%	12%	3%
CCOC(=O)C1CCCN(c2c(N3CCN(C4CCCCC4)CC3)c(=O)c2=O)C1 (stereo not drawn)	-27%	-8%	.	2%
CNC(=S)N1N=C(c2ccc(OC)cc2)CC1c1ccc(Cl)cc1Cl (stereo not drawn)	5.9µM*	-1%	12µM*	1%
CC1CC(=O)c2cnc(NCC3CCCO3)nc2C1 (stereo not drawn)	9.3µM*	-2%	28%	3%
Cc1cccc(OCCCC(=O)NNC(=O)c2ccccn2)c1	1.7µM*	-1%	2.3µM*	4%
CCOc1ccc2cc(C#N)c(SCC(=O)NC(C)CC)nc2c1 (stereo not drawn)	7.4µM*	-1%	3%	-24%
CCC(=O)NC(c1ccc(OC)cc1)c1cc(Cl)c2cccnc2c1O (stereo not drawn)	288%	-1%	4%	1%
COc1ccc(CCNC(=O)c2nn(-c3ccc(C)cc3)c(=O)c3c2c2ccccc2n3C)cc1OC	.	.	.	6%
C[C@H]1CCC2[C@](C)(CO)[C@@H](O)CC[C@]2(C)[C@@]12CCC(CO)(CCO)O2 (stereo partly drawn)	-1%	-2%	6%	0%
Cc1ccc(C)c(S(=O)(=O)NCc2ccc(C(=O)N3CCCCC3C)cc2)c1 (stereo not drawn)	4.1µM*	1%	.	-15%
Cc1cc(NC(=O)c2cc(-c3ccc(C)s3)nc3ccccc23)no1	12µM*	-2%	.	-3%
Cc1cccn2c(=O)nc(SCC(=O)Nc3ccc4c(c3)OCO4)nc12	31%	4%	?	-17%
C/C=C(\C)C(=O)NCCN1C2=NC[C@H](C(C)C)N2C[C@H]1Cc1ccc(O)cc1	3.3µM*	1%	5%	-9%
C#Cc1ccc(CN2CCN(CCCc3ccccc3)C(CCO)C2)cc1 (stereo not drawn)	?	3%	-19%	-2%
CCCCc1nn2c(=O)cc(COC(=O)c3ccc(NC(=O)c4cccc(OC)c4)cc3)nc2s1	.	.	.	-5%
SMILES	Pf growth 96h	SARS PLP yeast	Pf growth 48h	Sm TGR block
CC(C)CCCC(C)NC(=O)c1cc(S(=O)(=O)N2CCCCC2)ccc1N1CCOCC1 (stereo not drawn)	9.3µM*	-5%	?	-5%
O=[N+]([O-])c1cc(S(=O)(=O)NCCCN2CCOCC2)ccc1Cl	-24%	-2%	-20%	45µM*
CCOc1ccc(NC(=O)CN2C(=O)COc3ccc(S(=O)(=O)NC4CCCC4)cc32)cc1	.	.	.	-1%
C=CC[n+]1c(/C=C2\C=Cc3cc(C)ccc3N2CC)ccc2ccccc21	?	-25%	13µM*	7%
CC(C)(C)c1ccc(OCc2ccc(C(=O)Nc3cccnc3)o2)cc1	-19%	-10%	?	-5%
COc1ccc(N(C)C(=O)NCc2noc3ccc(C)cc23)c(OC)c1	.	.	.	9%
CCN(CC)c1cc(C)c2cc(NC(=O)c3ccc(Br)o3)ccc2n1	63%	13%	12µM*	-25%
